In assay [1] the target is Rap guanine nucleotide exchange factor 3 (Homo sapiens) (UniProt O95398). Put plainly: Confirmatory qHTS for antagonist of cAMP-regulated guanine nucleotide exchange factor 3 (EPAC1) (AID 1645880).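 For activity, negative = inhibition: plate controls were DMSO only for no effect and full effect of the ATA control for full effect.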 Note: nearly all actives have a fitted effect of over 55% in size. Note: potency is the fitted concentration of half-maximal effect. The note with it: EPAC1 Rap1B-BODIPY-GDP exchange, fluorescence; activity, negative = inhibition: at 115 µM (top of the series). In a few lines: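 Nucleotide exchange uses 100 nM EPAC1, 250 nM RAP1B-BODIPY-GDP and 50 uM GDP, with compounds in a concentration-titration series. After 5 min at room temperature, fluorescence (480 nm ex/540 nm em) is read every 5 min for 30 min. Data are normalized to control ATA and DMSO.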
(In general: In qHTS, concentration-response curves come from the screen itself.)

The target is the same in assay [2]. Put plainly: Confirmatory qHTS for agonist of cAMP-regulated guanine nucleotide exchange factor 3 (EPAC1) (AID 1645881).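 Note: EPAC1 catalysed release of BODIPY-GDP from Rap1B seen as fluorescence loss; 100% = effect of cAMP agonist control; nearly all actives have a fitted effect of over 75% in size.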
Assay [3] concerns the target Rap guanine nucleotide exchange factor 4 (Homo sapiens) (UniProt Q8WZA2). Put plainly: Confirmatory qHTS for agonist of cAMP-regulated guanine nucleotide exchange factor 4 (EPAC2) (AID 1645884).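 Note: nucleotide exchange releases bodipy-GDP from Rap1 and this lowers its fluorescence; % is set by controls: 0 for no effect and ±100 for the full control effect; nearly all actives have a fitted effect of over 65% in size.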
The target is the same in assay [4]. As to the kind of experiment: Confirmatory qHTS for antagonist of cAMP-regulated guanine nucleotide exchange factor 4 (EPAC2) (AID 1645885). For activity change, negative = inhibition: % is set by controls: 0 for no effect and ±100 for the full control effect. Note: nearly all actives have a fitted effect of over 25% in size.
Assay [5] addresses Rap guanine nucleotide exchange factor 3 (Homo sapiens) (UniProt O95398). As to the kind of experiment: Counterscreen qHTS for antagonist of cAMP-regulated guanine nucleotide exchange factor 3 (EPAC1) (AID 1645888).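 Note: fluorescence loss as bound BODIPY-GDP is released from Rap1B; % of control where 0% means no effect.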 In a few lines:
(§1)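 Rap1B–BODIPY-GDP (250 nM) with 50 uM GDP; compounds pin-transferred to 9.74 nM–152 uM final (activator) or from 7.32 nM upwards (inhibitor). Fluorescence Ex/Em 480/540 nm read at 5 and 30 min, then after adding cAMP or buffer, at room temperature.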
(A counterscreen serves to expose hits that act by an unwanted route or on another target.)

Assay [6] has the same target. Put plainly: Counterscreen qHTS for agonist of cAMP-regulated guanine nucleotide exchange factor 3 (EPAC1) (AID 1645889). Note: % of control where 0% means no effect; nearly all actives have a fitted effect of over 40% in size. The gist of the method:
as §1

Assay [7] in a line: qHTS for Inhibitors of the vitamin D receptor (VDR): Hit Validation using a Texas Red Assay (AID 602201). Note: potency is the fitted concentration of half-maximal effect. The gist of the method: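 Fluorescence polarization with 1.5 uM VDR-LBD, LG19078 and 7 nM Texas Red (final). After 2 hours at ambient temperature, read at Ex 595 nm/Em 615 nm.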
The nature of assay [8]: AP1 Signaling Pathway (AID 357; active = well fitted curve in either direction with a large enough effect, not every such curve was filed as active;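 note: ME-180 reporter cells stimulated with EGF at its EC50 level; % is set by controls: 0 for no effect and ±100 for the full control effect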). Conditions: ME-180 AP-1-bla reporter, EGF-induced, beta-lactamase ratio, 5 h; at 7.69 µM (top of the series) unless noted. The gist of the method: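 A ratiometric CCF4 readout (405 nm excitation; 460 and 530 nm emission) quantified AP-1-driven beta-lactamase in ME-180 cells after 5 h with compound and EC50 EGF; AC50 values were derived for activators and inhibitors.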

Assay [9] is described as follows: NFAT Signaling Pathway (AID 444; active = well fitted curve in either direction with a large enough effect, not every such curve was filed as active;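 note: carbachol stimulus at about its EC50 of 1 µM final; % is set by controls: 0 for no effect and ±100 for the full control effect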). Conditions: Jurkat NFAT-bla M1, carbachol, beta-lactamase ratio, 5 h; at 7.69 µM (top of the series) unless noted. In a few lines:
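Jurkat cells with NFAT-driven β-lactamase reporter and co-expressed M1 receptor, stimulated with carbachol (final 1 uM, ~EC50), compound titration, 5 h at 37 °C. CCF4 loaded 1 h at RT; 460/530 nm ratio gave %activity and AC50.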

A short description of assay [10]: Stat Signaling Pathway (AID 446; active = well fitted curve in either direction with a large enough effect, not every such curve was filed as active;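 note: ME-180 cervical cancer cells given 40 pM IL-6 alongside compound; SIE-controlled beta-lactamase reporter measured as 460/530 nm FRET emission ratio; % is set by controls: 0 for no effect and ±100 for the full control effect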). In a few lines: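 Reporter line: ME-180 cervical carcinoma, SIE-beta-lactamase. Treatment: compound with 40 pM IL-6, 5 hrs, 37 C, in low-serum OPTI-MEM with 10 mM HEPES pH 7.3. Detection: 460/530 nm fluorescence.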
Assay [11] can be described thus: qHTS for Inhibitors of Plasmodium falciparum (DD2) proliferation (AID 504314).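 Note: parasite DNA measured by SYBR Green fluorescence after red cell lysis; plate controls were DMSO vehicle for no effect and artemisinin wells for full effect.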 The gist of the method:
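Infected RBCs, 0.3% parasitemia, 2.5% Hct; compound 72 h, 37C/5% CO2; lyse + SYBR Green I, RT overnight, dark; read ex485/em535; normalize to DMSO and artemisinin 0.29 uM.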

Assay [12] is described as follows: qHTS for Inhibitors of Plasmodium falciparum (GB4) proliferation (AID 504315).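 Note: 0% = DMSO vehicle and -100% = 0.29 µM artemisinin control; nearly all actives have a fitted effect of over 50% in size.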 The gist of the method:
(§2)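 Erythrocytes infected with P. falciparum line (0.3% parasitemia, 2.5% hematocrit final) incubated with compounds 72 h at 37 °C, 5% CO2; SYBR Green lysis buffer added, fluorescence read next day. Normalized to 0.29 uM artemisinin and DMSO.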

The nature of assay [13]: qHTS for Inhibitors of Plasmodium falciparum (7G8) proliferation (AID 504316).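 Note: 0% = DMSO vehicle and -100% = 0.29 µM artemisinin full kill; nearly all actives have a fitted effect of over 65% in size.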 The gist of the method:
as §2

Assay [14] can be described thus: qHTS for Inhibitors of Plasmodium falciparum (HB3) proliferation (AID 504318).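 Note: 0% = DMSO vehicle and -100% = artemisinin control; nearly all actives have a fitted effect of over 60% in size.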 The gist of the method: as §2
A short description of assay [15]: qHTS for Inhibitors of Plasmodium falciparum (CP250) proliferation (AID 504320).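 Note: plate controls were DMSO vehicle for no effect and 0.29 µM artemisinin control for full effect.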 In a few lines: as §2
In assay [16] the target is Glucocorticoid receptor (Homo sapiens) (UniProt P04150). As to the kind of experiment: GR-GFP Redistribution (AID 450;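 active = compounds whose dose series gives a full or clear partial fitted curve of increased nuclear translocation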; note: potency is the fitted concentration of half-maximal effect). Conditions: U2OS GR-GFP nuclear translocation, laser cytometry, 2 h.
Assay [17] can be described thus: qHTS Assay for Identification of Small Molecule Agonists for Hypoxia Response Element Signaling Pathway (AID 914; active = well fitted activation curve with a large enough effect in the signal ratio, with a control signal flat, not every such curve was filed as active; the % refers to the signal ratio; note: % of control where 0% means no effect). Conditions: ME-180 (cervical carcinoma) HRE-bla reporter, beta-lactamase ratio, CoCl2, 17 h; activation: hits give high values. In a few lines:
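A beta-lactamase reporter under hypoxia response element control in ME-180 cells served as the system. Compound titrations plus EC50 CoCl2 ran 17 h at 37 degrees Celsius; AC50 values were fitted from %Activity.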

Unmarked numbers belong to inactive results. Records with an inconclusive call do not appear. Activity calls are given as the source filed them. Unless noted, calls come from the whole dose curve; as a rule, active = well fitted curve in the direction sought with a large enough effect; inconclusive = small, poorly fitted or top-dose-only effect, or another doubt; inactive = no such curve, though single readings can be large; an effect the other way counts as inactive or inconclusive.

Chain of Rap guanine nucleotide exchange factor 4 (Homo sapiens) (Q8WZA2 whole entry, looked up): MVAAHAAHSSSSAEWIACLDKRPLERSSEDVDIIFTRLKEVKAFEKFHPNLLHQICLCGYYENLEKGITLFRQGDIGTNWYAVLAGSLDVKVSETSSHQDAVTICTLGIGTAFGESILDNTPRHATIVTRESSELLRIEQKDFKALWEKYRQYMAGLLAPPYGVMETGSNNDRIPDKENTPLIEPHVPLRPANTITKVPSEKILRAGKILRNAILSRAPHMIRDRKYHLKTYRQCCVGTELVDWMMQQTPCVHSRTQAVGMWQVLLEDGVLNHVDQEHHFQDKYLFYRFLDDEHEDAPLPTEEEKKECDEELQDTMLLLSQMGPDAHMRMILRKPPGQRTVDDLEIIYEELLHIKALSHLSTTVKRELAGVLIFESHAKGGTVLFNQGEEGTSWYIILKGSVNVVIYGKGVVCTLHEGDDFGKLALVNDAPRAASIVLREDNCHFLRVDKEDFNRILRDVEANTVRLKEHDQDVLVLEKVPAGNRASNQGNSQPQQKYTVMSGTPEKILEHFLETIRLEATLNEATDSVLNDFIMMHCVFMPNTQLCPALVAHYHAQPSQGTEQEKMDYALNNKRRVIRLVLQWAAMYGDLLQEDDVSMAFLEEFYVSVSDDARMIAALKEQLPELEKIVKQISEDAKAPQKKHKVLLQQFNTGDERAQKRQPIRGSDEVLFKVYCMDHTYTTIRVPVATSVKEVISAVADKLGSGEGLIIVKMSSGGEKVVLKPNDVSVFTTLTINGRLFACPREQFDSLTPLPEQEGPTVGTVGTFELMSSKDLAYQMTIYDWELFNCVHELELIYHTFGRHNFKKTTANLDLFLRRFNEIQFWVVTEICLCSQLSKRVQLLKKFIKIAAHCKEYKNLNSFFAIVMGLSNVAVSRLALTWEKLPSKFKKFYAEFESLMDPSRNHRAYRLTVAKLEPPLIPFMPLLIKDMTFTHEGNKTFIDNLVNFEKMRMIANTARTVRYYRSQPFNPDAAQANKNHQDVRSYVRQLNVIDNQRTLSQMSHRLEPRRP
Chain of Rap guanine nucleotide exchange factor 3 (Homo sapiens) (O95398 whole entry, looked up): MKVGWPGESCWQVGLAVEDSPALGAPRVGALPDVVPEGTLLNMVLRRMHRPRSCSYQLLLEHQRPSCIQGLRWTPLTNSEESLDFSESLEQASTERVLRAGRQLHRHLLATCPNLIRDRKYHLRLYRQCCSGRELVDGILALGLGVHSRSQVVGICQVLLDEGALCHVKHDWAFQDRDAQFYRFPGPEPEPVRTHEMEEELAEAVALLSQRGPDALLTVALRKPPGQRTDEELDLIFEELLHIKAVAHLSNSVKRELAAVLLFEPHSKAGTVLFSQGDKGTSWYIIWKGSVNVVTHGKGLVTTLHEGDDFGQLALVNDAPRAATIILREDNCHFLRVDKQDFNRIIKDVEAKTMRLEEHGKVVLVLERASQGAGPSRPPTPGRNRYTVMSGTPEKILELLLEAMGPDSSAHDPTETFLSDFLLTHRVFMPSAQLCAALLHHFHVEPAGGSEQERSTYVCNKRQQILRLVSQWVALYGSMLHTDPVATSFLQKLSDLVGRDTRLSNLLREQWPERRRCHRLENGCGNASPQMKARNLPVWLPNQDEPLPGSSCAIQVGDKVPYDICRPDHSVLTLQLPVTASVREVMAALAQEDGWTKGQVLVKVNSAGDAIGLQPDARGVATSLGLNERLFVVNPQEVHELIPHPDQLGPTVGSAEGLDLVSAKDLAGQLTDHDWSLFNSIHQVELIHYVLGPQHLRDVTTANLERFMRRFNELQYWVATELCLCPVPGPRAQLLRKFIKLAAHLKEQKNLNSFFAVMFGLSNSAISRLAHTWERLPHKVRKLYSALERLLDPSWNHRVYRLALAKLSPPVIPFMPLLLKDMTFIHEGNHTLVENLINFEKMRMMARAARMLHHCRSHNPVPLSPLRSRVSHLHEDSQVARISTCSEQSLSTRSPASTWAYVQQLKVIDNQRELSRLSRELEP
Chain of Glucocorticoid receptor (Homo sapiens) (P04150 whole entry, looked up): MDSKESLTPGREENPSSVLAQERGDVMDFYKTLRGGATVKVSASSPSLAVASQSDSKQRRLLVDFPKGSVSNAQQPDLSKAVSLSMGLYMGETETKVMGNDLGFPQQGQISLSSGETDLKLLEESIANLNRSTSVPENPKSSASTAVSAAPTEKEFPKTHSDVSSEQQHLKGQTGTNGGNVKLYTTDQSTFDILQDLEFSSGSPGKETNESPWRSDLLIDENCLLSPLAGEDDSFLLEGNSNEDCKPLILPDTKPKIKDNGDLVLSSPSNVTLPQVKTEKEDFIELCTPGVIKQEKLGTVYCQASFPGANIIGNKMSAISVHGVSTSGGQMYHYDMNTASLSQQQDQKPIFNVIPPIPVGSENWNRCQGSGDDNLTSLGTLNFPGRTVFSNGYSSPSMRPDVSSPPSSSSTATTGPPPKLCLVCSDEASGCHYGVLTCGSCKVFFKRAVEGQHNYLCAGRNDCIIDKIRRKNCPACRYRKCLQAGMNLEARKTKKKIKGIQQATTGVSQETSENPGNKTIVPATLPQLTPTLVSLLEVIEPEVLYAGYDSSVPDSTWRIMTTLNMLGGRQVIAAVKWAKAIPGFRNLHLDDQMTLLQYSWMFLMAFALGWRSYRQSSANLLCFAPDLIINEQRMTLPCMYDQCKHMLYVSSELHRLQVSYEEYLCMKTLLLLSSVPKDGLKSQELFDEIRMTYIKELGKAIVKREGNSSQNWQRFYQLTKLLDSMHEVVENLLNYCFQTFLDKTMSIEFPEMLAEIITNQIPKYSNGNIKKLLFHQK

On to `CCCn1c(=O)n(C)c(=O)c2c(SCC(=O)NCc3ccco3)nc(C3CC3)nc21`, for which the Potency result in assay [1], in assay [2], in [3], in assay [4], in assay [5] and in assay [6] was “inactive” throughout.
`COc1ccc(/C=N\NC(=O)c2cc3c(ccc4ccccc43)o2)cc1O`: the Potency entry in [1], in assay [2] and in [4] was “inactive” throughout. In addition, the activation is 5.26% [at 17.1 µM, percent relative to cAMP agonist control] in [3] and 29.4% [at 30.8 µM] in assay [6]. The activity change, negative = inhibition in assay [5] was 0.0783% [at 30.8 µM].
With `O=C(CSC1=NCCS1)N1N=C(c2cccs2)CC1c1ccc(F)cc1` (stereo unspecified), the Potency result in [1], in assay [2] and in assay [4] was “inactive” throughout. Also, the activation in [3] is 6.13% [at 17.1 µM, percent relative to cAMP agonist control]; in assay [6], 21.2% [at 30.8 µM]. Besides, the activity change, negative = inhibition in assay [5] was 4.6% [at 30.8 µM].
`CC1=NOC(=O)/C1=C\c1ccc(-c2ccc(Br)cc2)o1`: the Potency in assay [7] was 3.16 µM (active); in assay [1], 25.1 µM (active). In addition, the Potency entry in assay [2] and in assay [4] was “inactive” each time. Moreover, the activation was -0.7% [at 17.1 µM, percent relative to cAMP agonist control] in assay [3] and 11.6% [at 30.8 µM] in assay [6]. Moreover, the activity change, negative = inhibition in assay [5] is -10.2% [at 30.8 µM].
Turning to `COC(=O)c1cc(Br)c(=O)n(CCc2ccc(F)cc2)c1`, the activity change, negative = inhibition in assay [8] is 4.29% [at 17.2 µM]; in assay [9], -12.1% [at 17.2 µM]. Moreover, the compound was classed as inactive in assay [10]. The Potency entry in assay [1], in [2], in assay [3], in assay [4], in assay [5] and in [6] was “inactive” in each case.
With `CCC(C)Sc1nc2c(c(=O)[nH]c(=O)n2C)n1CC(O)COc1cccc2ccccc12` (stereo unspecified), the Potency result in [1], in assay [2], in assay [3], in assay [4], in assay [5] and in assay [6] was “inactive” in each case.
In the case of `CCN1C(=O)N(S(=O)(=O)C(F)(F)F)[C@@H](c2ccccc2)C(C(=O)OC)=C1C`, the result in assay [11], in assay [12], in assay [13], in [14] and in [15] was inactive. Besides, the Potency result in assay [1], in assay [2], in assay [3], in assay [4], in assay [5] and in assay [6] was “inactive” in each case.
With `CC(NC(=O)Nc1ccc(O)cc1)(C(F)(F)F)C(F)(F)F`, the activity change, negative = inhibition in assay [9] was 11.8% [at 17.2 µM]; in assay [5] it was -9.73% [at 30.8 µM]. Besides, in assay [10], the call was inactive. In addition, the Potency in assay [16] was above 20.6 µM. Also, the activation in assay [17] was 8.6%; in assay [3], -12.7% [at 17.1 µM, percent relative to cAMP agonist control]; in [6] it was 3.78% [at 30.8 µM]. In addition, the Potency entry in assay [1], in assay [2] and in [4] was “inactive” in each case.

The values above are taken from PubChem BioAssay (NCATS).
